Screening data as filed in PubChem BioAssay.
TDP1 cell noCPT: qHTS for Inhibitors of human tyrosyl-DNA phosphodiesterase 1 (TDP1): qHTS in cells in absence of CPT | DT40 Tdp1-/- hTDP1 cells, no CPT, ATP luminescence, 48 h | Potency, µM (titrated, usually from 46.2 µM), inactives show at the top dose activity change, negative = growth inhibition, hits mostly inhibitors | 420,000 compounds, 15% hits | AID 686978, 2013; also: % is scaled to controls: 0 for no effect and ±100 for the full control effect; nearly all actives have a fitted effect of over 55% in size
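Readout: luminescence from CellTiter-Glo after 30 min in the dark at RT. Cells: DT40 Tdp1-/- with stable hTDP1, 400/well. Exposure: compounds alone, ≥48 hr, 37 °C.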
ATXN viability: cell viability loss in ATXN counter-screen; S2 cells (HEK-293 line with an ATXN2-luciferase reporter) viability, CellTiter-Fluor protease fluorescence, 24 h; Potency, µM (highest dose often 56.7 µM), usual class: cytotoxic; 400,000 compounds, 0.49% hits; also: nearly all actives have a fitted effect of over 40% in size
HepG2 tox: kills HepG2 cells in TGF-b inhibitor counter-screen | HepG2 CAGA-GFP viability, ATP luminescence, 18 h | Potency, µM (series often up to 46.1 µM), for inactives: at the top dose activity change, negative = cytotoxicity, hits mostly cytotoxic | 410,000 compounds, 0.76% hits | AID 588856
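HepG2 CAGA-GFP cells (1000/well, DMEM with 1% FBS) received compound, then TGF-beta at 500 pg/mL final, and were incubated 18 hours at 37 degrees C. Viability was read by CellTiter-Glo luminescence. Media-only wells were set as complete cell-killing and DMSO as no toxicity.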
DT40 TDP1 CPT: DT40-hTDP1 cell growth loss with CPT; chicken DT40 Tdp1-/-;hTDP1 cells + 20 nM CPT, ATP luminescence, 48 h; Potency, µM (highest dose often 46.2 µM), without a hit: top-dose activity change, negative = growth inhibition, hits mostly inhibitors; 420,000 compounds, 12% hits; AID 686979; also: % is scaled to controls: 0 for no effect and ±100 for the full control effect; nearly all actives have a fitted effect of over 55% in size
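Cell growth measured by CellTiter-Glo luminescence after a minimum 48 h, 37 C compound exposure with 20 nM CPT in Tdp1-knockout DT40 cells stably expressing hTDP1, seeded 400/well; qHTS titration format.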
TGFb SMAD3 inh: blocks TGF-b signaling; 410,000 compounds, 1.2% hits; Potency, µM (titrated, usually from 46.1 µM), without a hit: at the highest dose activity, negative = inhibition, actives largely listed as inhibitors; HepG2 CAGA-GFP TGF-b/SMAD3 reporter, GFP fluorescence, 18 h; TGF-beta stimulated, 500 pg/mL final; also: % is scaled to controls: 0 for no effect and ±100 for the full control effect; nearly all actives have a fitted effect of over 65% in size
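Per well, imaged GFP fluorescence of HEPG2 CAGA-GFP cells gives the signal; cells get compound, then TGF-beta (500 pg/mL final), 18 h at 37 degrees C; %Activity versus -TGF-beta and +DMSO controls.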
ATXN2 expr inh: ATXN2 expression inhibition. HEK-293 ATXN2-luciferase reporter, luminescence, 24 h. Potency, µM (doses to about 57 µM), for the others: at the highest dose activity change, negative = inhibition, most hits filed as inhibitors. 360,000 compounds, 0.72% hits; also: % is scaled to controls: 0 for no effect and ±100 for the full control effect; nearly all actives have a fitted effect of over 55% in size
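qHTS (up to 57 uM final) was run with 24 h compound exposure of reporter cells at 37 °C. Each well was multiplexed: SteadyGlo luminescence measured ATXN2-luciferase expression after a fluorogenic Gly-Phe-AFC viability readout (25 uM final).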
Starred values were filed as active, the others as inactive; i = inactive; u = inconclusive; x = no result given. Shown are actives, neighbours in structure and some others; about 17% of the full set was active somewhere. Calls follow the shape of the dose curve; as a rule, active = well fitted curve in the direction sought with a large enough effect; inconclusive = small, poorly fitted or top-dose-only effect, or another doubt; inactive = no such curve, though single readings can be large; an effect the other way counts as inactive or inconclusive. Potency is read from the fitted curve at half-maximal effect.

SMILES	TDP1 cell noCPT	ATXN viability	HepG2 tox	DT40 TDP1 CPT	TGFb SMAD3 inh	ATXN2 expr inh
O=C(O)CCCC(=O)Nc1ccn(-c2ccccc2)n1	u	i	-28%	18µM*	-5%	3%
COc1ccc(OCCC(=O)OCC(=O)NCc2ccccc2OC)cc1	-4%	i	-24%	4%	-7%	-2%
CCC(c1nnnn1C1CCCC1)N1CCN(Cc2ccccc2)CC1 (centres undefined)	-20%	i	-9%	-6%	-2%	-2%
Cc1cc(C)c(Cn2c3ccccc3c3cnn(CC(=O)NCCN4CCOCC4)c(=O)c32)c(C)c1	u	u	-74%	u	u	x
COc1ccc(S(=O)(=O)c2c(O)c3ccc(C(=O)Nc4cccc(F)c4)cc3[nH]c2=O)cc1	-3%	i	-4%	6%	4%	x
Cn1ncc2c(=O)[nH]nnc21	-2%	i	4%	25%	15%	-13%
COc1cccc(N2CCN(Cc3nc4ccccc4c(=O)[nH]3)CC2)c1	u	i	-1%	1%	37%	-1%
CCOc1ccc(C(=O)CCC(=O)N2CCN(S(=O)(=O)c3cccc(F)c3)CC2)cc1	-9%	i	-20%	u	-20%	-15%
CC(C)NC[C@@H](O)COc1ccc(COCCOC(C)C)cc1	-13%	i	x	6%	x	x
Cc1ccc(NC(=O)c2nc[nH]c2C(=O)N2CCN(C(=O)OC(C)(C)C)CC2)cc1	u	i	-2%	u	5%	-5%
CC(=O)/C=N/Nc1ccccc1	-8%	i	-93%	-18%	22µM*	-9%
CCOC(=O)c1ccc(-n2c(=S)sc3c(=O)[nH]c(C)nc32)cc1	16µM*	i	-24%	u	0%	-11%
COC(=O)CN1C(=O)[C@H]2[C@@H](/C=C/c3ccccc3)N3C(=O)CN(Cc4ccc(-c5ccccc5)cc4)C(=O)[C@@]3(C)[C@H]2C1=O	u	i	-11%	26µM*	-14%	-30%
CCCCC(=O)Nc1nnc(S(=O)(=O)N(C)Cc2ccccc2)s1	-1%	x	7%	27%	20%	x
CC(=O)/C(N=Nc1cc2c(c([N+](=O)[O-])c1C)C(C)(C)CC2(C)C)=C(\C)O	18µM*	i	-12%	u	u	-2%
Fc1ccccc1C(c1nnnn1C1CCCC1)N1CCN(Cc2ccccc2)CC1 (centres undefined)	12µM*	i	-2%	21µM*	-1%	-21%
COc1cc(=O)n2c(c1C(=O)N(C)Cc1nccs1)CCN(Cc1cc(C)cc(C)c1)CC2	u	i	x	u	x	x
CCOC(=O)c1sc2nc(CC(=O)OC)nc(N3CCN(c4ccc(OC)cc4)CC3)c2c1C	23µM*	i	-7%	23µM*	-15%	-21%
CSCCCN1CCCC(CO)(Cc2ccccc2F)C1 (centres undefined)	-25%	i	0%	-11%	-12%	x
COc1ccc(S(=O)(=O)N2CCc3ccccc32)cc1OC	-21%	i	-12%	-3%	-11%	-22%
O=C(CCS(=O)(=O)c1nc(-c2ccc3c(c2)OCO3)cc(C(F)(F)F)n1)Nc1ccc(Br)cc1	3.3µM*	x	-105%	4.1µM*	u	x
N#Cc1nc(Cc2cccc3ccccc23)oc1N1CCN(c2ccccc2)CC1	u	i	-31%	u	9%	-8%
Cn1c(SCC#N)nnc1-c1cccnc1	-10%	u	-17%	3%	0%	-27%
COc1ccc(NCC(=O)Nc2ccc(Cl)cc2C)c(OC)c1	29µM*	i	-64%	u	u	u
Cc1cccc(Nc2nc(N)c([N+](=O)[O-])c(NCc3ccccc3)n2)c1	u	i	22µM*	u	u	-25%
SMILES	TDP1 cell noCPT	ATXN viability	HepG2 tox	DT40 TDP1 CPT	TGFb SMAD3 inh	ATXN2 expr inh
C/C(=N\NC(=O)COc1ccccc1[N+](=O)[O-])c1cccc(NC(=O)c2ccncc2)c1	8.2µM*	u	0%	u	-15%	20%
CC(C)(C)c1ccc(CC(=O)N2CCC2(C)C(=O)NS(=O)(=O)c2cccc(OC(F)F)c2)cc1 (centres undefined)	-6%	i	-2%	-11%	3%	14%
c1ccc(-c2sc3ccccc3c2-c2ccc(OCCN3CCOCC3)cc2)cc1	u	i	-15%	-28%	-1%	2%
CNc1cc(C)nc(-n2nc(C)cc2C)n1	5.2µM*	u	13%	5.8µM*	22%	21%
OC(c1ccc(Cl)c(Cl)c1)c1ncc(-c2ccccc2Cl)[nH]1 (centres undefined)	u	i	-47%	u	u	-7%
CCCOc1ccc(F)cc1-c1cc(C(=O)Nc2ccccc2)[nH]n1	u	i	-5%	1%	-8%	6%
CCCCc1ccc(NC(=S)NCc2ccc(OC)cc2)cc1	18µM*	i	-40%	u	10µM*	x
CCCCCCCNC(=O)C1(CC2CC(c3ccc(Cl)cc3)=NO2)CCN(C(=O)C2(C)CC2)CC1 (centres undefined)	16µM*	u	-19%	u	u	u
O=C1OC(c2ccc(O)cc2)(c2ccc(O)cc2)c2ccccc21	u	i	-15%	u	-25%	-14%
CCCN1C(=O)/C(=C/C=C2\N(CC)c3ccccc3C2(C)C)SC1=S	13µM*	u	-3%	u	51%	-11%
